# Test results as given in PMC7862700, “An all-to-all approach to the identification of sequence-specific readers for epigenetic DNA modifications on cytosine”.
# Assays:
# Experiment in all cases: DAPPL (digital affinity profiling via proximity ligation, sequencing); 10 mM Tris-HCl pH 7.5, 50 mM NaCl, 1 mM DTT, 4% glycerol, room temperature, 30 min; GST-TFs on glutathione beads, 16-mer random dsDNA library, 0.1% formaldehyde crosslink after washing; high values mean tight binding
# FEV = target: T1, FEV (Homo sapiens, UniProt Q99581 1-238); details: protein: recombinant; tags: N-terminal GST; dsDNA, one strand shown
# T1 sequence: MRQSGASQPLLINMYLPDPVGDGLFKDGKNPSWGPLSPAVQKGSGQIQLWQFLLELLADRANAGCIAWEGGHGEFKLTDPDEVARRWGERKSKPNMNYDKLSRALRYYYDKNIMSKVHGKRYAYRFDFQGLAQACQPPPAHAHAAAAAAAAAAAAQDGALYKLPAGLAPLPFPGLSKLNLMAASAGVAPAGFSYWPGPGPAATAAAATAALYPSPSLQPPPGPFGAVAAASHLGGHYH
# Summary of the method: (§1)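 Binding signal is each hexamer's read frequency for a factor divided by its frequency in the tag-only sample. The factors were GST-fused human transcription factors from yeast, captured on glutathione beads, DNA-barcoded and pooled with that sample. Pools were incubated with 200 nmole of a random double-stranded 16-mer DNA library in Tris/NaCl/DTT/glycerol buffer at room temperature for 30 min, then washed, crosslinked with 0.1% formaldehyde, proximity-ligated with BsaI/T4 ligase (1 h, 37 °C), PCR-amplified and sequenced on an Illumina NextSeq500.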
# ETV5 = ETV5 (Homo sapiens, UniProt P41161 1-510); details: protein: recombinant; tags: N-terminal GST; dsDNA, one strand shown
# Sequence of ETV5 (P41161 whole entry): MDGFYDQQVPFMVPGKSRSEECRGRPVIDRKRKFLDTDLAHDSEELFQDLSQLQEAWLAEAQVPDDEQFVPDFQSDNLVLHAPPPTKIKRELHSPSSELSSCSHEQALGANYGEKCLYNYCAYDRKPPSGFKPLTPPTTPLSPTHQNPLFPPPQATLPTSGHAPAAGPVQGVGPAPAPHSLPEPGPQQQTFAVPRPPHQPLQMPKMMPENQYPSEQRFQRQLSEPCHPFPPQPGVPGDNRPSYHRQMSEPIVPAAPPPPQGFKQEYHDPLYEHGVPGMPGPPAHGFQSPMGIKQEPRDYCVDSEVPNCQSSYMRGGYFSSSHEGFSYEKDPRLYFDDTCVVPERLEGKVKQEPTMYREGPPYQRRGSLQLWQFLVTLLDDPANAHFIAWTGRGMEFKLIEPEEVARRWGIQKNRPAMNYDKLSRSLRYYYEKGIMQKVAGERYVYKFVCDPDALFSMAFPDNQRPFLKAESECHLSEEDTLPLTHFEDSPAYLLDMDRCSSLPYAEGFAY
# Summary of the method: as §1
# HSF1 = HSF1 (Homo sapiens, UniProt Q00613 1-529); details: protein: recombinant; tags: N-terminal GST; chain copies: 3; dsDNA, one strand shown
# Sequence of HSF1 (Q00613 whole entry): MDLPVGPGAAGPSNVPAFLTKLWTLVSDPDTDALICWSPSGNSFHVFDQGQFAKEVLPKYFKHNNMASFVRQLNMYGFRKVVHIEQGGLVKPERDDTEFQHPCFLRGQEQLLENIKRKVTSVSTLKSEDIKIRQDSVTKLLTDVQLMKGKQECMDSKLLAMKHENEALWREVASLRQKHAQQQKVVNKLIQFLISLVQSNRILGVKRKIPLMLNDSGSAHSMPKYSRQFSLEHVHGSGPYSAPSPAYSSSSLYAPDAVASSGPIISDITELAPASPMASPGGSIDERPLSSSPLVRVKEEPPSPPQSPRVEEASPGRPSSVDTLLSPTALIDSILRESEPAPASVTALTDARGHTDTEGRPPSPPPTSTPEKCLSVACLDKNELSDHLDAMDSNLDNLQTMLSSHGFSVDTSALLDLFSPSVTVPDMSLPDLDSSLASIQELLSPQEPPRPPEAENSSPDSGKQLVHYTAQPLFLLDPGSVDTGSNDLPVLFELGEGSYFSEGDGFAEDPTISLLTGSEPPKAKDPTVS
# Summary of the method: as §1
# SPIC = target: T2, SPIC (Homo sapiens, UniProt Q8N5J4 1-248); details: protein: recombinant; tags: N-terminal GST; dsDNA, one strand shown
# T2 sequence: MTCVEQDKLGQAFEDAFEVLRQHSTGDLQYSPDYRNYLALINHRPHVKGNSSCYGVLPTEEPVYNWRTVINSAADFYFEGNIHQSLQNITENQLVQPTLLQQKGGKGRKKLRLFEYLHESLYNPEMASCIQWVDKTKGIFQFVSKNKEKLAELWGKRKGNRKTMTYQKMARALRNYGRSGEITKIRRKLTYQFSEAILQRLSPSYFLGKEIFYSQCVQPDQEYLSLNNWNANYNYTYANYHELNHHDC
# Summary of the method: as §1
# ELF4 = ELF4 (Homo sapiens, UniProt Q99607 1-663); details: protein: recombinant; tags: N-terminal GST; dsDNA, one strand shown
# Sequence of ELF4 (Q99607 whole entry): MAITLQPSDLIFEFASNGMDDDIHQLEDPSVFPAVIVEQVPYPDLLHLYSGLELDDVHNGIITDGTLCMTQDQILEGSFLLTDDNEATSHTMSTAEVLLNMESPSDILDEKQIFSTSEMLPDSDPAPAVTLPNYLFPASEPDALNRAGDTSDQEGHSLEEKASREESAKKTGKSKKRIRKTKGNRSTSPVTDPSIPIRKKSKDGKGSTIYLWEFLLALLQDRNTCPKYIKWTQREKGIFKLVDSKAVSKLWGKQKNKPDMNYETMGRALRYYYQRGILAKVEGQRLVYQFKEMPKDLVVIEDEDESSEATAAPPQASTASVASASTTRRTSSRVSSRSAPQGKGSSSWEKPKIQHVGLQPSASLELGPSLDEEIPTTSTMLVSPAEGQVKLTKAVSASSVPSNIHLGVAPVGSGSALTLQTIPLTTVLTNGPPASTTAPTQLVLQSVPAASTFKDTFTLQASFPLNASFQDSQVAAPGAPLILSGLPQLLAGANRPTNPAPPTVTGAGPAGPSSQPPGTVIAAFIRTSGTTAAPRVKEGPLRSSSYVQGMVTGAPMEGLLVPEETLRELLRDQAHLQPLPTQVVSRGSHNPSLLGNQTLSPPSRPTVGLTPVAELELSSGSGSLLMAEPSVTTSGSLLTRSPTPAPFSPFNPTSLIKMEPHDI
# Summary of the method: as §1
# ELK4 = target: T3, ELK4 (Homo sapiens, UniProt P28324-2 1-405); details: protein: recombinant; tags: N-terminal GST; dsDNA, one strand shown
# T3 sequence: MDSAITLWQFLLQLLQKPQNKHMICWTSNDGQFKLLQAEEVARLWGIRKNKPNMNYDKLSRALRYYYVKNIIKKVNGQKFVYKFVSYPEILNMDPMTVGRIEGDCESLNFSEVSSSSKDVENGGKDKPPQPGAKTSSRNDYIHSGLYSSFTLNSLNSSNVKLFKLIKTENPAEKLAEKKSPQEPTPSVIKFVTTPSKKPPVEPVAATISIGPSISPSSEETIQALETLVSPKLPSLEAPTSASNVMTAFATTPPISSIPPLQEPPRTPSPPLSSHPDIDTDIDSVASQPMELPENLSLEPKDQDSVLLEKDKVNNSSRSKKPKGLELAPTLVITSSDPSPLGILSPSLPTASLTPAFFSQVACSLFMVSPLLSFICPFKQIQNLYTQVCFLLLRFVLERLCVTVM
# Summary of the method: as §1
# ETV2 = target: T4, ETV2 (Homo sapiens, UniProt O00321 1-342); details: protein: recombinant; tags: N-terminal GST; dsDNA, one strand shown
# T4 sequence: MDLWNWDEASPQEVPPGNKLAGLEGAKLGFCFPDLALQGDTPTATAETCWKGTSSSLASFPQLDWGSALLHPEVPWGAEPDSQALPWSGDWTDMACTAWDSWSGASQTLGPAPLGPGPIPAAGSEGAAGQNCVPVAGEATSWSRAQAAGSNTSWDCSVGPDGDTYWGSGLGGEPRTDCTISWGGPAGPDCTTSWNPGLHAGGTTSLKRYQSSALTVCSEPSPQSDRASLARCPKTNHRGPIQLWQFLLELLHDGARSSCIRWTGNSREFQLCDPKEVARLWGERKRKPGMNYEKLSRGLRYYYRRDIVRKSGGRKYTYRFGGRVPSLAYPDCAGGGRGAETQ
# Summary of the method: as §1
# ELF3 = target: T5, ELF3 (Homo sapiens, UniProt P78545 1-371); details: protein: recombinant; tags: N-terminal GST; dsDNA, one strand shown
# T5 sequence: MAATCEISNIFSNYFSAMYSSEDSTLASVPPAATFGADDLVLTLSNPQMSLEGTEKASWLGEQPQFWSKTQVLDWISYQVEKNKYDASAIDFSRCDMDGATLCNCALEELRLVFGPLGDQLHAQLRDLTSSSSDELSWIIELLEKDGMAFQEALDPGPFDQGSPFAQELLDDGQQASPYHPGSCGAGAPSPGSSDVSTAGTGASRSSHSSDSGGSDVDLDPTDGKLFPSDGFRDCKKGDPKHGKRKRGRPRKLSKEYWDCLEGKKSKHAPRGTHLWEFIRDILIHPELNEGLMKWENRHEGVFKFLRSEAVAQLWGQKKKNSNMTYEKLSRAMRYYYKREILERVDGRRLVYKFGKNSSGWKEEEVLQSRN
# Summary of the method: as §1
# CRX = CRX (Homo sapiens, UniProt O43186 1-299); details: protein: recombinant; tags: N-terminal GST; dsDNA, one strand shown
# Sequence of CRX (O43186 whole entry): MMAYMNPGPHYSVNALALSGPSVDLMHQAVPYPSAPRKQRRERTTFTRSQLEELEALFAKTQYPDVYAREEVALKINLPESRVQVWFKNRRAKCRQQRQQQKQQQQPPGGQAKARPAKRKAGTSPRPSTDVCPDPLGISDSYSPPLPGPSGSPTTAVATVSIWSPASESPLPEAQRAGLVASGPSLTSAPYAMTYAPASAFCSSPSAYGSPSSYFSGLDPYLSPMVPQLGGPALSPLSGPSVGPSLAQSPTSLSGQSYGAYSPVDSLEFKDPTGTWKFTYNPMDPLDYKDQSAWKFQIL
# Summary of the method: as §1
# ETV1 = ETV1 (Homo sapiens, UniProt P50549 1-477); details: protein: recombinant; tags: N-terminal GST; dsDNA, one strand shown
# Sequence of ETV1 (P50549 whole entry): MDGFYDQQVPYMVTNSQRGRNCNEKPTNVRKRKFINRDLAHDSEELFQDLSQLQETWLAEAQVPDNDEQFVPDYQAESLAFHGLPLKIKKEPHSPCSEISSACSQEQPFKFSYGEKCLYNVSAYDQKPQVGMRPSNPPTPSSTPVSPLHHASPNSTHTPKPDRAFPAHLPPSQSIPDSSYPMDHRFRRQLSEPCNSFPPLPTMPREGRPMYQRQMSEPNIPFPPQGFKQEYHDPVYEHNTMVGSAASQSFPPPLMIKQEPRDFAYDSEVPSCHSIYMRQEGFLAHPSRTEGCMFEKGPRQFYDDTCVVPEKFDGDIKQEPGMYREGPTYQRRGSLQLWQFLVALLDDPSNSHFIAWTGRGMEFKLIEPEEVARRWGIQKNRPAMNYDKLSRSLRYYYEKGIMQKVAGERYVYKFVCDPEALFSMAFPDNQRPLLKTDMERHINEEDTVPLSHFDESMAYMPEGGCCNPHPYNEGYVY
# Summary of the method: as §1
# ERF = target: T6, ERF (Homo sapiens, UniProt P50548 1-548); details: protein: recombinant; tags: N-terminal GST; dsDNA, one strand shown
# T6 sequence: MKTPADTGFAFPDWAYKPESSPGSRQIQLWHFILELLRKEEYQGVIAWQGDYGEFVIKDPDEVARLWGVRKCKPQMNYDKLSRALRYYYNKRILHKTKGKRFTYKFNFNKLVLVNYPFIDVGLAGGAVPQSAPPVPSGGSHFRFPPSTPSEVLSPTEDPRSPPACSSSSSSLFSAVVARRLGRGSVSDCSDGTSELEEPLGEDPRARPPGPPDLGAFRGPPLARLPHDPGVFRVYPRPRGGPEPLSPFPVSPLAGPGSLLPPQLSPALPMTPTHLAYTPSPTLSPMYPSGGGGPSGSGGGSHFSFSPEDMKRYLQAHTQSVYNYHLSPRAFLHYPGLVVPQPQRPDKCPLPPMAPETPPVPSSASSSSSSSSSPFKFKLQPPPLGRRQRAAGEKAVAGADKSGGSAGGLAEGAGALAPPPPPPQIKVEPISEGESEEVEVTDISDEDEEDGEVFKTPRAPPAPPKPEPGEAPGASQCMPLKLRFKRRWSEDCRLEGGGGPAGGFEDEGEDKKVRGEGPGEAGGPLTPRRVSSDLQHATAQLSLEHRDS
# Summary of the method: as §1
# ETV3L = target: T7, ETV3L (Homo sapiens, UniProt Q6ZN32 1-361); details: protein: recombinant; tags: N-terminal GST; dsDNA, one strand shown
# T7 sequence: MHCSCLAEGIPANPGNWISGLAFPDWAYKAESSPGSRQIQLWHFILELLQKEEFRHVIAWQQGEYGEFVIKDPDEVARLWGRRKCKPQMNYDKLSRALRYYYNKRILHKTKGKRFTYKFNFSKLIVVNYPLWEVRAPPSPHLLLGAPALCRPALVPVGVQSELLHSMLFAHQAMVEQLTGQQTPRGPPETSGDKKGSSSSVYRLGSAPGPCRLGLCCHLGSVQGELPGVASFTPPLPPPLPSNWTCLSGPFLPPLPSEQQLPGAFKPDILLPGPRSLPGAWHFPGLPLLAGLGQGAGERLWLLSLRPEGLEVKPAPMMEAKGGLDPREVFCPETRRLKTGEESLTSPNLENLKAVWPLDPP
# Summary of the method: as §1
# ETS2 = target: T8, ETS2 (Homo sapiens, UniProt P15036 1-469); details: protein: recombinant; tags: N-terminal GST; dsDNA, one strand shown
# T8 sequence: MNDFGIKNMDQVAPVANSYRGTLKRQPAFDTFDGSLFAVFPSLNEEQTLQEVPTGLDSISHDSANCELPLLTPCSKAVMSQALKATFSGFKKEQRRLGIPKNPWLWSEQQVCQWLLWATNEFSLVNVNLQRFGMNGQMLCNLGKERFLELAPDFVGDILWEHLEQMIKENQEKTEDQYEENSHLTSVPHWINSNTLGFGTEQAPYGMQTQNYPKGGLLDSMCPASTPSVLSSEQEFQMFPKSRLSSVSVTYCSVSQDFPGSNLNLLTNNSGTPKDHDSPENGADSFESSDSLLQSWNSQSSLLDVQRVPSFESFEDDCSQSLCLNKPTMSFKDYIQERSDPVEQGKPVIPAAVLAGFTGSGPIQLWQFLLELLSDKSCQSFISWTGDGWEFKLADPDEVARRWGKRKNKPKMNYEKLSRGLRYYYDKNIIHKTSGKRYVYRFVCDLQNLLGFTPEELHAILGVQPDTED
# Summary of the method: as §1
# SPDEF = target: T9, SPDEF (Homo sapiens, UniProt O95238 1-335); details: protein: recombinant; tags: N-terminal GST; dsDNA, one strand shown
# T9 sequence: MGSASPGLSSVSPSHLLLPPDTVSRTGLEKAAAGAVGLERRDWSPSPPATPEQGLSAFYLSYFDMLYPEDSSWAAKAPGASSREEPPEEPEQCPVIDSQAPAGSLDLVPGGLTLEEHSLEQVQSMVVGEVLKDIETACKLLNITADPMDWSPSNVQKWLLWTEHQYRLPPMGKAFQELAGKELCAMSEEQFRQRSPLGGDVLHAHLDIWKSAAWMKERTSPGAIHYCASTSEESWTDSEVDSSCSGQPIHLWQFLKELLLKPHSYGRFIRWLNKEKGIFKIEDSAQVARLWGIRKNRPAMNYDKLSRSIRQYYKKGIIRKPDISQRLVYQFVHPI
# Summary of the method: as §1
# ETV7 = target: T10, ETV7 (Homo sapiens, UniProt Q9Y603 1-341); details: protein: recombinant; tags: N-terminal GST; dsDNA, one strand shown
# T10 sequence: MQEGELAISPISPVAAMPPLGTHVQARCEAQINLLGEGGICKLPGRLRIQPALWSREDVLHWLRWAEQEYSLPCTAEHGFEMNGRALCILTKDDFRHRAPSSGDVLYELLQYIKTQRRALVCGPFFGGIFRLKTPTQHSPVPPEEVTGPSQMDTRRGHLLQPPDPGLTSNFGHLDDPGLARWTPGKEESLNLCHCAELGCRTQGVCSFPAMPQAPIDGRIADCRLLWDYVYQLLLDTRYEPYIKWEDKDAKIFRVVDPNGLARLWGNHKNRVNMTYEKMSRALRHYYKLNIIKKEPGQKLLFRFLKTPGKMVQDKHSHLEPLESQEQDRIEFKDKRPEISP
# Summary of the method: as §1
# ELF5 = target: T11, ELF5 (Homo sapiens, UniProt Q9UKW6-2 1-255); details: protein: recombinant; tags: N-terminal GST; dsDNA, one strand shown
# T11 sequence: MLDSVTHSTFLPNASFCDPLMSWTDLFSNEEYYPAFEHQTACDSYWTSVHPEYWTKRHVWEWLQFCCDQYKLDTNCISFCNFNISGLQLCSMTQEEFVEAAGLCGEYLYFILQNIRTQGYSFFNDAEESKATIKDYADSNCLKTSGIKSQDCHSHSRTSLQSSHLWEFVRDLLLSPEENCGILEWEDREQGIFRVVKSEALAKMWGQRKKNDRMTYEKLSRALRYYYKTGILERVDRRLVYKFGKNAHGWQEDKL
# Summary of the method: as §1
# ETV3 = target: T12, ETV3 (Homo sapiens, UniProt P41162-2 1-143); details: protein: recombinant; tags: N-terminal GST; dsDNA, one strand shown
# T12 sequence: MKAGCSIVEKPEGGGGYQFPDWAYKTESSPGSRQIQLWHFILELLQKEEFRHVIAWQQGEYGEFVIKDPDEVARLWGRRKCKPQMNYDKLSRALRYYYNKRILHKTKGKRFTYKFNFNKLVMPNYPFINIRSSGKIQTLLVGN
# Summary of the method: as §1
# ETV6 = ETV6 (Homo sapiens, UniProt P41212 1-452); details: protein: recombinant; tags: N-terminal GST; dsDNA, one strand shown
# Sequence of ETV6 (P41212 whole entry): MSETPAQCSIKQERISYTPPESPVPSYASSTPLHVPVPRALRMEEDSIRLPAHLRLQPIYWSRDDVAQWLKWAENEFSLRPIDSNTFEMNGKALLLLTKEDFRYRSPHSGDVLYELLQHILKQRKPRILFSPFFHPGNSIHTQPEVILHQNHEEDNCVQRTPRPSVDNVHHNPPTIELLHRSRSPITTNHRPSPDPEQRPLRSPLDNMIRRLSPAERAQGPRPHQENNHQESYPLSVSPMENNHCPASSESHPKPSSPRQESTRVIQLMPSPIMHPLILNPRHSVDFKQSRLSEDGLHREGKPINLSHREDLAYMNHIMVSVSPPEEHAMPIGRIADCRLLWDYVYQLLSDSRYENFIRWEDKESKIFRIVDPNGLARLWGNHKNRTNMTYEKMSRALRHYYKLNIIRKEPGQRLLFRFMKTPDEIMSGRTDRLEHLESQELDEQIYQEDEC
# Summary of the method: as §1
sequence,measurement,setting,value
GTGCTT,binding signal,FEV,"1.25 fold enrichment (6-mer frequency, TF over GST control)"
same,binding signal,ETV5,"1.19 fold enrichment (6-mer frequency, TF over GST control)"
same,binding signal,HSF1,"1.05 fold enrichment (6-mer frequency, TF over GST control)"
same,binding signal,SPIC,"1.46 fold enrichment (6-mer frequency, TF over GST control)"
same,binding signal,ELF4,"1.27 fold enrichment (6-mer frequency, TF over GST control)"
same,binding signal,ELK4,"1.1 fold enrichment (6-mer frequency, TF over GST control)"
same,binding signal,ETV2,"1.41 fold enrichment (6-mer frequency, TF over GST control)"
same,binding signal,ELF3,"1.14 fold enrichment (6-mer frequency, TF over GST control)"
same,binding signal,CRX,"1.14 fold enrichment (6-mer frequency, TF over GST control)"
same,binding signal,ETV1,"1.16 fold enrichment (6-mer frequency, TF over GST control)"
same,binding signal,ERF,"1.26 fold enrichment (6-mer frequency, TF over GST control)"
same,binding signal,ETV3L,"1.14 fold enrichment (6-mer frequency, TF over GST control)"
same,binding signal,ETS2,"1.25 fold enrichment (6-mer frequency, TF over GST control)"
same,binding signal,SPDEF,"1.37 fold enrichment (6-mer frequency, TF over GST control)"
same,binding signal,ETV7,"1.3 fold enrichment (6-mer frequency, TF over GST control)"
same,binding signal,ELF5,"1.41 fold enrichment (6-mer frequency, TF over GST control)"
same,binding signal,ETV3,"1.3 fold enrichment (6-mer frequency, TF over GST control)"
same,binding signal,ETV6,"1.37 fold enrichment (6-mer frequency, TF over GST control)"
